Source: PubChem
A selection follows.
aSyn UTR act: Activators working through SNCA 5'UTR binding (MLPCN) | alpha-synuclein 5'UTR reporter, activators screen | activity score, % (tested at 7.5 µM), hits read low | 300,000 tested, 7.1% active | AID 1814; in the data active = activity score below about -60%
Starred values were filed as active, the others as inactive.

SMILES | aSyn UTR act
O=C(Nc1ccc(N2CCCC2)cc1)c1ccc2ccccc2c1 | -143*
CCC1(C)Cc2ccccc2-c2nc(NCCO)n(-c3ccc(C)cc3)c(=O)c21 (configuration not stated) | -63*
COc1ccc2cc(-c3[nH]ncc3CN3CCCCO3)ccc2c1 | -106*
c1ccc(-n2ncc3c(NCC4CCCO4)ncnc32)cc1 (configuration not stated) | -132*
O=C(CCc1nnc(-c2ccc(-c3ccccc3)cc2)o1)NCCc1ccccn1 | 90
COc1ccc(C2CC(=O)c3sc(NC(C)=O)nc3C2)cc1 (configuration not stated) | -75*
Cn1c(=Nc2ccccc2)sc2ccccc21 | -77*
Brc1ccc(-c2nc3ccccc3s2)s1 | -115*
O=C(Nc1nsc(-c2ccccc2)n1)c1ccc(F)cc1 | -166*
CCn1nnnc1SCC(=O)c1ccc(C)cc1 | -66*
N#C/C(=C/c1ccc(N2CCCCC2)o1)C(=O)Nc1ccc2ccccc2c1 | -110*
COc1ccc(C(=O)Nc2nnc(Cc3ccc(OC)c(OC)c3)s2)c(OC)c1 | -82*
O=C(Nc1ccccc1)Nc1csc2ccccc12 | -165*
CCN(CC)c1ccc(NC(=O)Nc2ccc(C(C)=O)cc2)cc1 | -68*
COc1cccc(-c2cc(=O)c3cc(NC(=O)c4ccc(Cl)cc4)ccc3[nH]2)c1 | -68*
O=C(NCCc1ccccc1)c1coc(=O)c(Br)c1 | -77*
COc1ccc(NC(=O)c2cccc([N+](=O)[O-])c2)cc1 | -105*
CC(C)c1nnc(NC(=O)c2sc3ccccc3c2Cl)s1 | -110*
c1ccc(-c2noc(-c3cccnc3)n2)cc1 | -198*
Cc1cccc(Nc2nc3c(s2)CCCC3)c1 | -257*
C(=N\Nc1nc(-c2ccccc2)cs1)/c1cccnc1 | -339*
CC1(C)CC(=O)C(C(=O)/C=C/c2ccco2)C(=O)C1 | -73*
O=C(CC(Nc1ccccc1Cl)C(=O)OCC(=O)c1cccs1)c1ccccc1 (configuration not stated) | -119*
O=C(Nc1ccc(CN2CCOCC2)cc1)c1ccc(Cl)cc1 | -207*
C=CCn1cccc(C(=O)Nc2ccc(OCC)cc2)c1=O | -155*
SMILES | aSyn UTR act
CCCOc1ccc(/C(O)=C2/C(=O)C(=O)N(CCCn3ccnc3)C2c2ccco2)cc1 (configuration not stated) | -68*
O=C(Nc1nc2ccccc2s1)C1CCCO1 (configuration not stated) | -132*
NC(=NCc1ccco1)NC(=O)c1ccc(Cl)cc1 | -128*
Cc1nn(-c2nc3ccccc3s2)c(N)c1-c1ccc(Cl)cc1 | -203*
O=C1NC2(CCCCC2)C(=O)N1/N=C/c1ccccc1Br | -81*
O=C(NC1CCCCCC1)c1ccc(OCC2CCCO2)cc1 (configuration not stated) | -97*
COc1cc(OC)cc(C(=O)N=c2sc3ccccc3n2C)c1 | -149*
CN(/N=C/c1ccc2c(c1)OCO2)c1ccccc1 | -169*
O=C(CC(SCc1ccco1)c1ccc(O)cc1)c1cccs1 (configuration not stated) | -168*
O=C(CSc1ccc2ccccc2c1Br)Nc1cccc(S(=O)(=O)NC2=NCCCCC2)c1 | 64
O=C(Nc1ccc(F)cc1)c1ccccc1 | -83*
O=C(NC(=S)Nc1ccc(O)cc1)c1ccccc1Cl | -161*
O=C(CNC(=O)c1ccccc1)OC1CCCCC1 | -98*
S=C(Nc1ccccn1)Nc1ccccc1Cl | -83*
O=C1c2ccccc2C(O)N1c1ccc(Cl)cc1 (configuration not stated) | -67*
C/C(=N\Nc1nc2ccccc2[nH]1)c1ccc(N2CCOCC2)cc1 | -163*
CCN1CCN(C(=S)c2ccc(-c3ccccc3)cc2)CC1 | 66
COc1ccccc1NC(=O)Cn1nnc(C(=O)NCc2cccs2)c1N | 86
Cc1ccc(S(=O)c2snnc2C)cc1 (configuration not stated) | -66*
CCOc1ccc(Nc2nc3ccccc3n2C)cc1 | -163*
Cc1ccc(-n2c(N)c(C(=O)Nc3c(C)n(C)n(-c4ccccc4)c3=O)c3nc4ccccc4nc32)cc1C | 74
O=C(Nc1cccnc1)c1cnc2ccccc2n1 | -73*
Nn1c(SCc2c(F)cccc2F)nnc1-c1ccccn1 | -159*
Cc1ccc(NCC(=O)N/N=C\C(Br)=C\c2ccccc2)cc1 | -65*
O=C(Nc1c(F)cc(F)cc1Br)c1cc(-c2ccc(O)cc2)on1 | -101*
SMILES | aSyn UTR act
Cc1ccc(-c2csc(NC(=O)c3ccc([N+](=O)[O-])o3)n2)cc1 | -234*
Cc1ccc(N=c2c([N+](=O)[O-])nn(-c3ccccc3)n2O)c(C)c1 | -195*
O=[N+]([O-])c1[nH]cnc1/C=C/c1ccccc1 | -65*
Cn1c(NCc2ccco2)nc2ccccc21 | -102*
COC(=O)c1ccc(-c2ccc(Cl)cc2)nc1C | -126*
CC(C)c1c(O)cc(-c2ccncc2)n(-c2ccc(Cl)cc2)c1=O | 37
O=C(CO/N=C/c1ccccc1O)N1CCc2ccccc21 | -67*
c1ccc(OCCOc2ccccc2-c2nnco2)cc1 | -64*
CCc1c(C)nc2cc(-c3cccc(Br)c3)[nH]n2c1=O | -199*
CC(C)(C)c1ccc(CN2C3=NCCCN3c3ccccc32)cc1 | -62*
NC(=O)CSc1nc2sc(-c3ccccc3)cc2c(=O)n1N | -64*
COc1cccc(NC(=O)C(=O)NCC2CCCN2S(=O)(=O)c2ccccc2)c1 (configuration not stated) | -216*
CCCN1C(=O)S/C(=C\c2ccc(N3CCOCC3)o2)C1=O | -94*
Cc1ccc(C(=O)NC(=S)Nc2cc(-c3nc4ccccc4s3)ccc2C)cc1 | -95*
O=C(NC1CCCCC1)N1CCc2ccccc2C1 | -85*
Cc1ccc(Nc2nc(Cl)c(C=O)s2)cc1Cl | -115*
CCCCC(=O)Nc1ccccc1Oc1ccccc1 | -123*
O=C1OCCC1Sc1nnc(-c2ccc3c(c2)OCO3)o1 (configuration not stated) | 55
Cc1ccc2cc(CCNC(=O)c3cccs3)c(=O)[nH]c2c1C | -190*
c1ccc(-c2nccc(-c3ccc4c(c3)OCO4)n2)cc1 | -105*
CC(C(=O)OCc1nnc(-c2ccccc2)o1)N1C(=O)C2CCCCC2C1=O (configuration not stated) | -63*
COc1ccc(-c2cc3cc(OC)c(OC)cc3c(C)n2)cc1 | -105*
CCOC(=O)N1CCN(C(=O)c2ccc3nc(N4CCC(C)CC4)sc3c2)CC1 | -124*
O=C(O)c1ccc(N/N=C/C=C/c2ccccc2)cc1 | -125*
CC(C)c1ccc(Nc2nnc(SCC(=O)Nc3ncc(S(=O)(=O)c4ccc([N+](=O)[O-])cc4)s3)s2)cc1 | -66*
O=C(NCc1ccco1)c1cc2cc3ccc(Cl)cc3nc2o1 | -62*
COc1ccc(NS(=O)(=O)c2ccc(SC)cc2)c(OC)c1 | -66*
O=C(O)/C=C/C(=O)Nc1ccc2nccnc2c1 | -75*
CCOC(=O)C1(Cc2cccc(OC)c2)CCCN(C(=O)CCc2cccnc2)C1 (configuration not stated) | -133*
